PubChem BioAssay (EPA / NIEHS)
Records with an inconclusive call do not appear. Activity calls are given as the source filed them. The calls were made as follows: active = hit-call score of the fitted dose curve at least 0.9, where 1 is the maximum; inconclusive = response in the unintended direction; inactive = score below 0.9.

Read-out: sulfotransferase (SULT2A), SULT2A1 (gene 6822)
Test: CLD_SULT2A_24hr: CellzDirect (CLD) Gene Expression Assay for sulfotransferase (SULT2A) at 24 hours (AID 2283694);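 as to AC50: potency for increased SULT2A1 mRNA level as induction over DMSO baseline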
Procedure: CLD_24hr is a cell-based, multiplexed-readout assay that uses hepatocyte, a human liver primary cell, with measurements taken at 24 hours after chemical dosing in a 96-well plate.CLD_SULT2A_24hr is one of 16 assay component(s) measured or calculated from the CLD_24hr assay. It is designed to make measurements of mRNA induction, a form of inducible reporter, as detected with chemiluminescence signals by Quantitative Nuclease Protection Assay (qNPA) technology.Data from the assay component CLD_SULT2A_24hr was analyzed at the endpoint, CLD_SULT2A_24hr, in the positive analysis fitting direction relative to DMSO as the negative control and baseline of activity. Using a type of inducible reporter, gain-of-signal activity can be used to understand changes in the reporter gene as they relate to the gene SULT2A1. Furthermore, this assay endpoint can be referred to as a primary readout. To generalize the intended target to other relatable targets, this assay endpoint is annotated to the transferase intended target family, where subfamily is sulfotransferase.
Human hepatocyte cultures were treated daily for two consecutive days with fresh dosing solutions containing appropriate concentrations of the 320 ToxCast chemicals (chemical identities were blinded to CellzDirect and other ToxCast collaborators), vehicle control (0.2% DMSO), and positive control inducers as summarized in Table 1. Due to the large number of treatment groups and chemicals examined, the ToxCast chemicals were divided into two groups (spanning two independent cultures of hepatocytes from separate donor preparations (Hu778: ToxCast plates 1 and 2; Hu776: ToxCast plates 3 and 4). Each preparation of human hepatocyte cultures was treated with respective vehicle control, medium only control, set of six positive controls/reference chemicals for the five hepatic receptor pathways, and a subset of eight of the ToxCast chemicals (indoxacarb, pyrithiobac-sodium, norflurazon, cyhalofop-butyl, methomyl, thiram, acetochlor, and propiconazole). These replicate data, coupled with internal replicates designed within the blinded ToxCast chemical library, provided additional data to evaluate interindividual differences between hepatocyte preparations and their potential impact on chemical profiles.Cell morphology and integrity were evaluated using phase-contrast microscopy as an indicator of hepatocyte cell health (Tyson & Green, 1987). Cultures for each treatment group (i.e., media, vehicle [0.2% DMSO], positive control inducers [multiple concentrations], and the ToxCast chemicals [multiple concentrations]) were observed and cell morphology was assessed relative to vehicle control cultures at each harvest time point (0, 6, 24, or 48 h). […] Images were evaluated at the conclusion of the study to assess changes in cell integrity and account for the effects of chemical exposure on uncharacteristic changes in concentration-dependent gene expression profiles. The results from these determinations of apparent cytotoxicity were annotated (yes/no) alongside the corresponding qNPA data for reference.At the conclusion of each treatment period, hepatocyte cultures (96-well) were washed with 1 volume of HBSS, lysed by addition of 25 ul ArrayPlate lysis buffer (HTG, Tucson, AZ), and 70 ul/well of Denaturation Oil, denatured by incubation at 95C for 10 min, and frozen at approximately -70C until analysis by nuclease protection assay (qNPA) (Roberts et al., 2007). For qNPA analysis, cell lysates were thawed at 50C for approximately 30 min, qNPA probes were added, and samples were incubated at 95C for 10 min to begin the detection process by denaturing the target RNA, dissociating the duplexes and secondary structure hybridization. At the conclusion of the hybridization period, S1 nuclease reagent was added to each sample to digest all nonprotected nucleotides at 50C for 60-90 min. […]

Q: How did the outcome turn out when `CCS(=O)(=O)c1cccnc1S(=O)(=O)NC(=O)Nc1nc(OC)cc(OC)n1` was run?
A: inactive

Q: With `CCC(C)(NC(=O)c1cc(Cl)c(C)c(Cl)c1)C(=O)CCl` (configuration not stated) as the compound, how does the outcome read?
A: inactive

Q: `CCc1ccc(C(=O)NN(C(=O)c2cc(C)cc(C)c2)C(C)(C)C)cc1` was tested. Which outcome did it give?
A: inactive

Q: How did the outcome turn out when `COC(=O)c1ccccc1S(=O)(=O)NC(=O)Nc1nc(C)nc(OC)n1` was run?
A: inactive

Q: With `ClC1C(Cl)C(Cl)C(Cl)C(Cl)C1Cl` (configuration not stated) as the compound, how does the outcome read?
A: inactive

Q: With `O=C(NC(=O)c1c(F)cccc1F)Nc1ccc(OC(F)(F)C(F)OC(F)(F)F)c(Cl)c1` (configuration not stated) as the compound, how does the outcome read?
A: inactive

Q: With `CC(C)(C)C(O)/C(=C\c1ccc(Cl)cc1Cl)n1cncn1` (configuration not stated) as the compound, how does the outcome read?
A: inactive

Q: Which AC50 does the source give for `CC[C@H](C)[C@H]1O[C@]2(C=C[C@@H]1C)C[C@@H]1C[C@@H](C/C=C(\C)[C@@H](O[C@H]3C[C@H](OC)[C@@H](O[C@H]4C[C@H](OC)[C@@H](O)[C@H](C)O4)[C@H](C)O3)[C@@H](C)/C=C/C=C3\CO[C@@H]4[C@H](O)C(C)=C[C@@H](C(=O)O1)[C@]34O)O2` (tested in a mixture with another compound) here?
A: 12.3 µM (active)

Q: For `COP(=S)(OC)Oc1ccc([N+](=O)[O-])cc1`, which outcome is on record?
A: inactive

Q: With `O=S(=O)(O)C(F)(F)C(F)(F)C(F)(F)C(F)(F)C(F)(F)C(F)(F)C(F)(F)C(F)(F)F` as the compound, how does the outcome read?
A: inactive

Q: With `C[C@H]1[C@H](c2ccc(Cl)cc2)SC(=O)N1C(=O)NC1CCCCC1` as the compound, how does the outcome read?
A: inactive

Q: With `COc1cc(OC)nc(NC(=O)NS(=O)(=O)c2cc(NC=O)ccc2C(=O)N(C)C)n1` as the compound, how does the outcome read?
A: inactive

Q: `Cc1cc(C)nc(NC(=O)NS(=O)(=O)c2ccccc2C(=O)OC2COC2)n1` was tested. Which outcome did it give?
A: inactive

Q: How did the outcome turn out when `COC(=O)c1ccccc1S(=O)(=O)NC(=O)N(C)c1nc(C)nc(OC)n1` was run?
A: inactive

Q: Which outcome does the source give for `COP(=O)(OC)OC=C(Cl)Cl` here?
A: inactive

Q: With `COc1nn(CSP(=S)(OC)OC)c(=O)s1` as the compound, how does the outcome read?
A: inactive

Q: Which outcome does the source give for `Oc1cc(Cl)ccc1Oc1ccc(Cl)cc1Cl` here?
A: inactive

Q: For `CC(C)OC(=O)Nc1cccc(Cl)c1`, which outcome is on record?
A: inactive

Q: How did the outcome turn out when `CNC(=O)/C=C(\C)OP(=O)(OC)OC` was run?
A: inactive

Q: For `O=C(O)C(F)(F)C(F)(F)C(F)(F)C(F)(F)C(F)(F)C(F)(F)C(F)(F)F`, which outcome is on record?
A: inactive

Q: Which outcome does the source give for `N#CN` here?
A: inactive

Q: How did the outcome turn out when `CCOCN(C(=O)CCl)c1c(C)cccc1CC` was run?
A: inactive

Q: Which outcome does the source give for `CC(C)(C)C(O)C(Oc1ccc(Cl)cc1)n1cncn1` (configuration not stated) here?
A: inactive

Q: For `CCOC1Oc2ccc(OS(C)(=O)=O)cc2C1(C)C` (configuration not stated), which outcome is on record?
A: inactive

Q: `CCCN(CCC)c1c([N+](=O)[O-])cc(C(F)(F)F)cc1[N+](=O)[O-]` was tested. Which outcome did it give?
A: inactive

Q: Which AC50 does the source give for `Clc1ccccc1-c1nnc(-c2ccccc2Cl)nn1` here?
A: 0.852 µM (active)

Q: How did the outcome turn out when `O=[N+]([O-])/N=C1\NCCN1Cc1ccc(Cl)nc1` was run?
A: inactive

Q: With `CC(C)N(C(=O)COc1nnc(C(F)(F)F)s1)c1ccc(F)cc1` as the compound, how does the outcome read?
A: inactive

Q: `CNC(=O)CSP(=S)(OC)OC` was tested. Which outcome did it give?
A: inactive

Q: Which outcome does the source give for `C#CCN1C(=O)COc2cc(F)c(N3C(=O)C4=C(CCCC4)C3=O)cc21` here?
A: inactive

Q: With `O=C(O)CCCOc1ccc(Cl)cc1Cl` as the compound, how does the outcome read?
A: inactive

Q: With `CCC(C)Nc1c([N+](=O)[O-])cc(C(C)(C)C)cc1[N+](=O)[O-]` (configuration not stated) as the compound, how does the outcome read?
A: inactive
